Source: PubChem BioAssay (Tox21)
Inconclusive results are not listed. Unmarked numbers belong to inactive results. The source made the active and inactive calls. Calls follow the shape of the full dose curve.

biological target: Thyrotropin receptor (Homo sapiens) (UniProt P16473); assay: qHTS assay to identify small molecule antagonists of the thyroid stimulating hormone receptor (TSHR) signaling pathway (AID 1259385); details: TSHR-HEK293 cAMP HTRF, TSH-stimulated antagonist mode; series mostly up to 92.4 µM; activity change, negative = inhibition: at the top concentration; also: nearly all actives have a fitted effect of over 20% in size
Sequence (P16473 whole entry, looked up): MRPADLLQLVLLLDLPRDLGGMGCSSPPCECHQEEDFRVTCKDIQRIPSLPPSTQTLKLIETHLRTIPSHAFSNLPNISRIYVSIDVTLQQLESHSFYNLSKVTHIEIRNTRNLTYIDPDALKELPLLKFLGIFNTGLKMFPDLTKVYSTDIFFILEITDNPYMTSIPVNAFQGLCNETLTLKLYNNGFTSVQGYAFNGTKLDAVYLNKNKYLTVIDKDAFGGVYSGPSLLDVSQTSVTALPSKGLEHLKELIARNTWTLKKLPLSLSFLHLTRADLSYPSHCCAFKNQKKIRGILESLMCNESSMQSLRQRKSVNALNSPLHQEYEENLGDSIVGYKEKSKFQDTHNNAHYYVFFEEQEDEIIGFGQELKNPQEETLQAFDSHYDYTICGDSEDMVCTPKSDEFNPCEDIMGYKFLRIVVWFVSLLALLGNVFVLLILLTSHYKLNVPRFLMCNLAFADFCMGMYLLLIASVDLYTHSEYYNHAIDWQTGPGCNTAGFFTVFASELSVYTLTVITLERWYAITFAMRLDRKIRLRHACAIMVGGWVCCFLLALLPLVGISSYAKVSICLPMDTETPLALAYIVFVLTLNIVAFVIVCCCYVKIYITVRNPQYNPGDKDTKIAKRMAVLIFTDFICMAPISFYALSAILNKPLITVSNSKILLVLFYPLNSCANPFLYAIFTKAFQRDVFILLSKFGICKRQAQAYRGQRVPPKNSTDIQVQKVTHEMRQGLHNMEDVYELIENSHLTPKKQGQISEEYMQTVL
Excerpt: U.S. Tox21 Program National Center for Advancing Translational Sciences [NCATS] NIH Chemical Genomics Center [NCGC] U.S. Environmental Protection Agency [EPA] National Institutes of Environmental Health Sciences [NIEHS] National Toxicology Program [NTP] U.S. Food and Drug Administration [FDA] Tox21 Assay Overview: TSHR is the receptor for thyrotropin (thyroid stimulating hormone or TSH), a member of the glycoprotein hormone family. TSH is released by the anterior pituitary gland and is the main regulator of thyroid gland growth and development. Upon binding circulating thyrotropin, a G-protein signal cascade activates adenylyl cyclase and […] cAMP concentration is increased. cAMP is a key second messenger involved extensively in cellular signal transduction pathways associated with the majority of G-protein coupled receptors (GPCRs). The activation of these GPCRs by neurotransmitters, lipids, nucleotides, peptides and hormones results in the activation or the inhibition of plasma membrane-bound adenylate cyclase through heterotrimeric G-proteins. A cell-based TSHR assay can be used to screen chemical compounds that modulate TSHR either in agonist or antagonist mode.
Tox21 Assay Protocol Summary: TSHR-Hek293 cells were dispensed at 800 cells/4uL/well in 1536-well white plates using a Multidrop dispenser. After the assay plates were incubated at a 37C/5% CO2 incubator for 18 hrs, 23 nL of compounds dissolved in DMSO, positive controls or DMSO only was transferred to the assay plate by a pin tool, followed by 1 ul medium containing Ro20-1724. For the antagonist mode screening, 1 uL of TSH was added on the top of the cell/compound mixtures to achieve a final agonist concentration of 1.5 ng/mL. After 30 min of incubation at room temperature, 2.5 ul/well of cAMP-d2 and 2.5 ul/well of anti-cAMP-cryptate were added respectively into the assay plates using a Flying Reagent Dispenser. The plates were incubated at room temperature for 1 hr. The fluorescence intensity in the plates was measured using an Envision plate reader. Each test compound was measured at 15 concentrations and in triplicates.
% is scaled to controls: 0 for no effect and ±100 for the full control effect; potency is read from the fitted curve at half-maximal effect.

Going from `N#CCC#N` to `N#C/C(N)=C(/N)C#N`, the “activity change, negative = inhibition” value falls from -0.421% to -2.48%.

Going from `CCCCC(CC)COP(=O)(Oc1ccccc1)Oc1ccccc1` (stereo not given) to `O=C(O)c1ccccc1C(=O)Nc1cccc2ccccc12`, the “activity change, negative = inhibition” value falls from 9.65% to 5.15%.

Compared with `O=S(=O)(Cl)c1ccccc1`, `CC(C)(OO)c1ccccc1` is higher in “activity change, negative = inhibition” value: -0.5% for the first, 6.97% for the second.

Compared with `O=C(NC(=O)c1c(F)cccc1F)Nc1cc(Cl)c(Oc2ncc(C(F)(F)F)cc2Cl)c(Cl)c1`, `O=C(N[C@H](c1ccccc1)[C@@H]1CN2CCC1CC2)c1c(Cl)ccc(C(F)(F)F)c1Cl` is lower in “activity change, negative = inhibition” value: -0.791% for the first, -11.6% for the second.

Compared with `CC(C)(C)c1cc([N+](=O)[O-])cc([N+](=O)[O-])c1O`, `CC(=O)C(C)(C)C` is higher in “activity change, negative = inhibition” value: 0.312% for the first, 4.36% for the second.

Going from `Cl/C=C\C[N+]12CN3CN(CN(C3)C1)C2` to `O=C1C(Cl)C(CCl)CN1c1cccc(C(F)(F)F)c1` (stereo not given), the “activity change, negative = inhibition” value falls from -0.734% to -2.13%.

Compared with `CCCCCC[N+](=O)[O-]`, `CCOC(=O)CBr` is higher in “activity change, negative = inhibition” value: 1.59% for the first, 4.14% for the second.

Compared with `CO/N=C(/C(=O)OC)c1ccccc1COc1ccccc1C`, `COC1=CC(=O)O[C@@H](CCc2ccccc2)C1` is higher in “activity change, negative = inhibition” value: 0.359% for the first, 0.867% for the second.

Going from `CCOS(C)(=O)=O` to `CCBr`, the “activity change, negative = inhibition” value rises from 3.76% to 4.86%.

First: COc1cc(CC(C)N)cc2c1OCO2 (stereo not given)
Second: COP(=S)(OC)Oc1cc(Cl)c(I)cc1Cl
The “activity change, negative = inhibition” value of the first is higher: 3.04% for the first, -4.02% for the second.

First: CC(C)O.CC(C)O.OCCN(CCO)CCO.OCCN(CCO)CCO.[Ti]
Second: C=CC(=O)OCC(C)O (stereo not given)
The “activity change, negative = inhibition” value of the first is lower: -0.946% for the first, 1.33% for the second.

First: COc1nn(CSP(=S)(OC)OC)c(=O)s1
Second: C=CC(=O)OC(C)(C)C
The “activity change, negative = inhibition” value of the first is lower: 1.09% for the first, 2.86% for the second.

First: C=COC(C)=O
Second: C=CC(C)=O
The “activity change, negative = inhibition” value of the first is lower: -6.07% for the first, 0.426% for the second.

First: ClCC(Br)CBr (stereo not given)
Second: O=C(O)COc1ccc(Cl)cc1
The “activity change, negative = inhibition” value of the first is higher: 3.44% for the first, 3.18% for the second.

Going from `Oc1ccc(Cl)c(Cl)c1Cl` to `NC(=O)C(Cl)(Cl)Cl`, the “activity change, negative = inhibition” value falls from -1.01% to -4.86%.

First: O=S1OC[C@@H]2[C@H](CO1)[C@]1(Cl)C(Cl)=C(Cl)[C@@]2(Cl)C1(Cl)Cl (stereo not given in full)
Second: C=CC(=O)OC
The “activity change, negative = inhibition” value of the first is lower: -7.1% for the first, -0.541% for the second.

`C(=NC1CCCCC1)=NC1CCCCC1` was tested, and the Potency was “inactive”.
With `CCOP(=O)(OCC)SCCSCC` the Potency was “inactive”.
`O=C(CCl)c1ccc(Cl)cc1Cl` was tested, and the Potency was 23.7 µM (active).

Going from `O=C1c2ccccc2C(=O)C1C(=O)C(c1ccccc1)c1ccccc1` to `COC(=O)c1cncn1C(C)c1ccccc1` (stereo not given), the “activity change, negative = inhibition” value falls from 4.38% [at 42.5 µM] to -0.816% [at 42.5 µM].

Going from `c1ccc(C2CC2)c(OCC2=NCCN2)c1` to `Clc1ccc(C(OCCN2CCCCC2)c2ccccc2)cc1` (stereo not given), the “activity change, negative = inhibition” value falls from 0.608% [at 42.5 µM] to -5.65% [at 42.5 µM].

For `CC(C)=CCOc1c2occc2cc2ccc(=O)oc12`, the “activity change, negative = inhibition” value was -6.51% [at 42.5 µM].
